Six molecules from PubChem BioAssay (NCATS) can be followed below.

Records with an inconclusive call do not appear. Calls of active or inactive are those of the source. Unless noted, calls come from the whole dose curve; as a rule, active = well fitted curve in either direction with a large enough effect (not every such curve was filed as active); inconclusive = small, poorly fitted or top-dose-only effect, or another doubt; inactive = flat fitted curve, though single readings scatter. Bounds are passed on as bounds.

For test [1], the target named is Lysosomal acid glucosylceramidase (Homo sapiens) (UniProt P04062). The experiment in a line: Glucocerebrosidase-p2 (AID 348; in the data active = potency below about 10 µM; note: potency is the fitted concentration of half-maximal effect). The conditions noted are these: purified GBA, blue fluorogenic substrate, 40 min. A digest of the protocol: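 Compounds titrated from 0.6 nM upwards against 0.2 nM enzyme in pH 5.9 citric acid/KH2PO4, taurocholate, tween-20; blue fluorogenic substrate 80 uM, 40 min room temperature, stopped and read Ex 365/Em 440 for AC50.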
Lysosomal acid glucosylceramidase (Homo sapiens), sequence (P04062 whole entry, looked up): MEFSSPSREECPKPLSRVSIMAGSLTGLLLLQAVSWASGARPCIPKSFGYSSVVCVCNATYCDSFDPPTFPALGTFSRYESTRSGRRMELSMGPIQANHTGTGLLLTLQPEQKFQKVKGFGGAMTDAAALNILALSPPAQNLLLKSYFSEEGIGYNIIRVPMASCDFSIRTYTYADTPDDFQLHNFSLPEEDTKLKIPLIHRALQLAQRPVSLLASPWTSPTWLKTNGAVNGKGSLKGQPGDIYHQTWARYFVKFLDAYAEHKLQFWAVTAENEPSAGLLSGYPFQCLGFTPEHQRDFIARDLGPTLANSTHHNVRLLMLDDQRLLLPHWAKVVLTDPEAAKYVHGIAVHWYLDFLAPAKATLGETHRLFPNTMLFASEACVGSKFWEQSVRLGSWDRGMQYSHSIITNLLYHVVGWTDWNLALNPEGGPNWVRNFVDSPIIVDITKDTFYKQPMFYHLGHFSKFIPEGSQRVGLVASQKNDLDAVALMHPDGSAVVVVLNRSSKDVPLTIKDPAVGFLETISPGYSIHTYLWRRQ

A short description of test [2]: AP1 Signaling Pathway (AID 357).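 Note: ME-180 reporter cells stimulated with EGF at its EC50 level; % is set by controls: 0 for no effect and ±100 for the full control effect.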 The conditions noted are these: ME-180 AP-1-bla reporter, EGF-induced, beta-lactamase ratio, 5 h; at 7.69 µM (top of the series) unless noted. The procedure, abridged: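 AP-1-bla ME-180 cells, Opti-MEM + 0.5% dialyzed FBS, plated overnight 37 °C. Cpd titration + EC50 EGF, 5 h 37 °C. CCF4 2.5 h RT; ex 405, em 460/530 ratio → %activity, AC50.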

The target in test [3] is Cytochrome P450 1A2 (Homo sapiens) (UniProt P05177). Put plainly: p450-cyp1a2 (AID 410; calls by dose curve; note: potency is the fitted concentration of half-maximal effect;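 for activity change, negative = inhibition: -100% = full effect of reference inhibitor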). The conditions noted are these: recombinant CYP1A2, luciferin-ME demethylation, luminescence; series mostly up to 57 µM. A digest of the protocol:
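Inhibition was calculated relative to 57 uM furafylline (full inhibition). The reaction used human CYP1A2 at 20nM with Luciferin-ME at its Km, 100uM, driven by an NADPH-regenerating system for 60 min at room temperature.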

A short description of test [4]: NFAT Signaling Pathway (AID 444).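 Note: carbachol stimulus at about its EC50 of 1 µM final; % is set by controls: 0 for no effect and ±100 for the full control effect.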 The settings on record: Jurkat NFAT-bla M1, carbachol, beta-lactamase ratio, 5 h; at 7.69 µM (top of the series) unless noted. A digest of the protocol: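 Jurkat cells carrying an NFAT-driven β-lactamase reporter and co-transfected muscarinic M1 receptor were treated with compound plus carbachol (1 uM final, an EC50 level) for 5 h at 37 °C. CCF4 loading followed for 1 h at RT; 460/530 nm ratio gave %activity.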

A short description of test [5]: Stat Signaling Pathway (AID 446).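 Note: ME-180 cervical cancer cells given 40 pM IL-6 alongside compound; SIE-controlled beta-lactamase reporter measured as 460/530 nm FRET emission ratio; % is set by controls: 0 for no effect and ±100 for the full control effect.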 The settings on record: ME-180 SIE beta-lactamase reporter, IL-6 stimulated, 5 h; at 7.69 µM (top of the series) unless noted. A digest of the protocol:
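Reporter line: ME-180 cervical carcinoma, SIE-beta-lactamase. Treatment: compound with 40 pM IL-6, 5 hrs, 37 C, in low-serum OPTI-MEM with 10 mM HEPES pH 7.3. Detection: 460/530 nm fluorescence.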

Test [6] addresses Glucocorticoid receptor (Homo sapiens) (UniProt P04150). Put plainly: GR-EFC Redistribution (AID 451; calls by dose curve; note: potency is the fitted concentration of half-maximal effect). The conditions noted are these: CHO-K1 GR-EFC translocation, beta-gal luminescence, 2 h. The procedure, abridged: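 CHO-K1 cells stably expressing nuclear-localized β-gal enzyme acceptor and GR fused C-terminally to the enzyme donor fragment; ligand-driven nuclear translocation restores β-gal by complementation. Compounds titrated up to 46 uM final, 2 h at 37 °C; luminescence read.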

The target of test [7] is Mitogen-activated protein kinase 10 (Mus musculus) (UniProt Q61831). The experiment in a line: JNK3 AlphaScreen Assay (AID 530).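 Note: kinase came from lysate of stimulated human HepG2 cells; signal reports phosphorylation of biotinylated GST-cJun 1-79 at Ser73 with 10 µM ATP; % is set by controls: 0 for no effect and ±100 for the full control effect.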 The settings on record: JNK3 lysate, c-Jun phosphorylation; series mostly up to 57.1 µM. The procedure, abridged:
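JNK3 came from HepG2 lysates pre-activated with IL-1beta and TNF-alpha and phosphorylated biotinylated GST-cJun (1-79) at 10 uM ATP, pH 7.6, room temperature. Compounds were titrated. AlphaScreen signal used anti-phospho-cJun (Ser73) antibody.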

Test [8] addresses 3',5'-cyclic-AMP phosphodiesterase 4B (Homo sapiens) (UniProt Q07343). The experiment in a line: qHTS Assay for Inhibitors of PDE-IV (AID 607; active = well fitted activation curve with a large enough effect in the main read-out, with a control signal flat, not every such curve was filed as active; note: % of control where 0% means no effect). The settings on record: HEK293 ACTOne CNG channel cells, membrane potential fluorescence; series mostly up to 22.9 µM. The procedure, abridged:
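Cell-based read-out of cAMP via a modified cyclic nucleotide-gated channel and membrane potential dye (535/590 nm) in HEK293 cells expressing PDE4 endogenously. Compounds tested up to 22.9 uM final; 100 uM RO 20-1724 reference.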
Background: In qHTS, concentration-response curves come from the screen itself.

The target in test [9] is Cytochrome P450 3A4 (Homo sapiens) (UniProt P08684). The experiment in a line: qHTS Assay for Activators of Cytochrome P450 3A4 (AID 885; active = well fitted curve in the direction sought with a large enough effect; an effect the other way counts as inactive or inconclusive; note: nearly all actives have a fitted effect of over 65% in size). The conditions noted are these: recombinant CYP3A4, Luciferin-PPXE luminescence, 60 min; series mostly up to 57.1 µM. The procedure, abridged: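 Signal was normalized against complete inhibition by 57 uM ketoconazole. The reaction used 20nM CYP3A4 with 25uM Luciferin-PPXE, 10-min compound preincubation and a 60-min NADPH-supported step at RT.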
Cytochrome P450 3A4 (Homo sapiens), sequence (P08684 whole entry, looked up): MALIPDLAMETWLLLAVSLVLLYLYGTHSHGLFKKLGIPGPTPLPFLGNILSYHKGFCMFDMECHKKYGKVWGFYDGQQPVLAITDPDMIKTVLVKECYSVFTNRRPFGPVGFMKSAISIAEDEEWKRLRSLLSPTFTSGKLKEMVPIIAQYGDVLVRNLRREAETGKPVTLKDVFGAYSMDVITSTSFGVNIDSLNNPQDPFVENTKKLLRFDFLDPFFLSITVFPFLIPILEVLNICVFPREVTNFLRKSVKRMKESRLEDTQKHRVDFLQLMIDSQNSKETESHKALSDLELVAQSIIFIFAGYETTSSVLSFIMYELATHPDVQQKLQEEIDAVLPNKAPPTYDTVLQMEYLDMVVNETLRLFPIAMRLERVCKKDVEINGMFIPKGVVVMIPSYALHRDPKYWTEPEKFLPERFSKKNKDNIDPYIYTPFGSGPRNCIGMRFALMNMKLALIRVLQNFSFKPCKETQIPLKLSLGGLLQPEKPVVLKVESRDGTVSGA

Test [10] in a line: qHTS Assay for Lipid Storage Modulators (AID 1519; calls by dose curve). The conditions noted are these: Drosophila S3 cells, BODIPY lipid droplet/cell ratio, laser cytometry, cells loaded with oleic acid; for activity change, negative = inhibition: at 57.5 µM (top of the series). A digest of the protocol:
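Cells seeded at 5,000 per well were treated with compounds over a concentration series and loaded with oleic acid (400 uM, as added). Lipid droplet fluorescence (488 nm excitation, 500-530 nm channel) was read by laser-scanning cytometry and normalized to 20 uM Triacsin C.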

The nature of test [11]: Primary qHTS for small molecule stabilizers of the endoplasmic reticulum resident proteome: Secreted ER Calcium Modulated Protein (SERCaMP) assay (AID 1508630; active = well fitted curve in the direction sought with a large enough effect; an effect the other way counts as inactive or inconclusive; note: % is set by controls: 0 for no effect and ±100 for the full control effect). The conditions noted are these: SH-SY5Y GLuc-SERCaMP (Gaussia luciferase released on ER calcium loss) secretion, thapsigargin, luminescence; series mostly up to 38.4 µM. The procedure, abridged:
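GLuc-SERCaMP-expressing SH-SY5Y cells, pretreated 16 h with compound, are challenged with thapsigargin to empty ER calcium stores; after 4 h, coelenterazine is added directly to the medium and luminescence is imaged.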

The target of test [12] is Cytochrome P450 3A4 (Homo sapiens) (UniProt P08684). The experiment in a line: qHTS Assay for Inhibitors and Substrates of Cytochrome P450 3A4 (AID 884; active = well fitted curve in the direction sought with a large enough effect; an effect the other way counts as inactive or inconclusive; note: potency is the fitted concentration of half-maximal effect; nearly all actives have a fitted effect of over 50% in size). The settings on record: recombinant CYP3A4, Luciferin-PPXE luminescence; series mostly up to 57.1 µM. The procedure, abridged:
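20 nM human CYP3A4 with 25 uM Luciferin-PPXE (at KM) in 200 mM KPO4, preincubated 10 min with compound; NADPH regeneration started a 60 min RT reaction. Luciferin detected by luminescence, normalized to 57 uM ketoconazole as full inhibition.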

Test [13] addresses Cytochrome P450 2D6 (Homo sapiens) (UniProt P10635). Put plainly: qHTS Assay for Inhibitors and Substrates of Cytochrome P450 2D6 (AID 891; active = well fitted curve in the direction sought with a large enough effect; an effect the other way counts as inactive or inconclusive; note: potency is the fitted concentration of half-maximal effect; nearly all actives have a fitted effect of over 60% in size). The conditions noted are these: recombinant CYP2D6, luciferin-ME EGE luminescence; series mostly up to 57.1 µM. A digest of the protocol: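 Human CYP2D6 (5 nM) with 30 uM Luciferin-ME EGE (at Km) in 100 mM KPO4, compound preincubated 10 min, then NADPH regeneration system for 60 min at room temperature. Luciferin read by luminescence; normalized to 1.43 uM quinidine.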

Test [14] deals with Cytochrome P450 2C19 (Homo sapiens) (UniProt P33261). The experiment in a line: qHTS Assay for Inhibitors and Substrates of Cytochrome P450 2C19 (AID 899; active = well fitted curve in the direction sought with a large enough effect; an effect the other way counts as inactive or inconclusive; note: potency is the fitted concentration of half-maximal effect; nearly all actives have a fitted effect of over 60% in size). The conditions noted are these: recombinant CYP2C19, luciferin-H EGE luminescence; series mostly up to 57.1 µM. A digest of the protocol: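 In 50mM KPO4, the reaction held 5nM enzyme and KM-level (10uM) Luciferin-H EGE; it ran 60 min at 37C after NADPH regeneration and a 10 min compound preincubation. Luminescence values were scaled to 57uM ketoconazole as complete inhibition.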
Cytochrome P450 2C19 (Homo sapiens), sequence (P33261 whole entry, looked up): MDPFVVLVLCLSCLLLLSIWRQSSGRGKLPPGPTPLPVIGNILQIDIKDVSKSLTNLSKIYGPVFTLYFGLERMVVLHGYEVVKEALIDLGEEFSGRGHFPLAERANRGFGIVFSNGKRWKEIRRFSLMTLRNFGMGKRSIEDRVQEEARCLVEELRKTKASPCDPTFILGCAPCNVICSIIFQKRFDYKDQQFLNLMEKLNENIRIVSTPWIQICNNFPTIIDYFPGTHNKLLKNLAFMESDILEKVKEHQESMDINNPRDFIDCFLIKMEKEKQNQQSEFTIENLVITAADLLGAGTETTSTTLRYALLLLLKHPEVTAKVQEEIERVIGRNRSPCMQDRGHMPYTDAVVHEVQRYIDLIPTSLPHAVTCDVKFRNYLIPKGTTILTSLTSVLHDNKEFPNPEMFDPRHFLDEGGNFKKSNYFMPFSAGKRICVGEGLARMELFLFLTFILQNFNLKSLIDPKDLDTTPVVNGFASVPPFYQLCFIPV

Test [15] in a line: Confirmation and Secondary Assay for Modulators of Hemoglobin Beta Chain Splicing at IVS2 654 locus (AID 910; active = well fitted curve in the direction sought with a large enough effect; an effect the other way counts as inactive or inconclusive;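 note: per-well total GFP intensity by laser scanning cytometry after 2-day treatment; % of control where 0% means no effect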). The settings on record: HeLa EGFP-654 splicing reporter, GFP fluorescence, 48 h; series mostly up to 38.3 µM. A digest of the protocol:
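HeLa cells stably carrying EGFP interrupted by mutant beta-globin IVS2-654 intron (CMV-driven) were treated with compound for 2 days at 37C; corrected splicing was scored as total peak GFP intensity per well (488 nm excitation, 500-520 nm emission).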

A short description of test [16]: Confirmation and Secondary Assay for Modulators of Hemoglobin Beta Chain Splicing at IVS2 705 locus (AID 930; active = well fitted curve in the direction sought with a large enough effect; an effect the other way counts as inactive or inconclusive; note: % of control where 0% means no effect). The settings on record: HeLa EGFP-705 splicing reporter, GFP fluorescence, 48 h; series mostly up to 38.3 µM. The procedure, abridged: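 HeLa cells stably carrying EGFP interrupted by mutant beta-globin IVS2-705 intron (CMV-driven) were seeded at 500 cells/well, treated next day with compound for 2 days at 37C; corrected splicing restores EGFP, read as total peak GFP intensity per well.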

[17] abbreviates: measured here: cell count channel max response.
[18] abbreviates: measured here: lipid channel max response.

3',5'-cyclic-AMP phosphodiesterase 4B (Homo sapiens), sequence (Q07343 whole entry, looked up): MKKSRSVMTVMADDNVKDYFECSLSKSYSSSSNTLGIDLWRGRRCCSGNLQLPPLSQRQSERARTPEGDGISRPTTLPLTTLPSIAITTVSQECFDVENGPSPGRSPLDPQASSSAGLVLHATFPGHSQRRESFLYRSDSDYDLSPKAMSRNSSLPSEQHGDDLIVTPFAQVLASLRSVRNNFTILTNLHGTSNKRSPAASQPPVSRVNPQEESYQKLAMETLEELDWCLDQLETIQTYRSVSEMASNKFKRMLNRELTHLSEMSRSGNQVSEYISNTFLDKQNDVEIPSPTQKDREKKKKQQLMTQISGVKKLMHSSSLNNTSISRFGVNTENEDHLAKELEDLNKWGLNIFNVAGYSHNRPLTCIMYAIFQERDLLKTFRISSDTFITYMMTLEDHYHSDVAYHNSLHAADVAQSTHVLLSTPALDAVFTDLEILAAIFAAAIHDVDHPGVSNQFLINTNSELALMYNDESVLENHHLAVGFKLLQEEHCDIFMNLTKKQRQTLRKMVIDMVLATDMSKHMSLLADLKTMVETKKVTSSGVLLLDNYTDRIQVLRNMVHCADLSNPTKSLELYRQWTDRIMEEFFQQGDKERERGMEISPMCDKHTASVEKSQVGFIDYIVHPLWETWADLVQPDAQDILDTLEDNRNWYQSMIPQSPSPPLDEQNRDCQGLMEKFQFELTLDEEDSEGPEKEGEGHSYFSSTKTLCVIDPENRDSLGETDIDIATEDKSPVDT
Cytochrome P450 1A2 (Homo sapiens), sequence (P05177 whole entry, looked up): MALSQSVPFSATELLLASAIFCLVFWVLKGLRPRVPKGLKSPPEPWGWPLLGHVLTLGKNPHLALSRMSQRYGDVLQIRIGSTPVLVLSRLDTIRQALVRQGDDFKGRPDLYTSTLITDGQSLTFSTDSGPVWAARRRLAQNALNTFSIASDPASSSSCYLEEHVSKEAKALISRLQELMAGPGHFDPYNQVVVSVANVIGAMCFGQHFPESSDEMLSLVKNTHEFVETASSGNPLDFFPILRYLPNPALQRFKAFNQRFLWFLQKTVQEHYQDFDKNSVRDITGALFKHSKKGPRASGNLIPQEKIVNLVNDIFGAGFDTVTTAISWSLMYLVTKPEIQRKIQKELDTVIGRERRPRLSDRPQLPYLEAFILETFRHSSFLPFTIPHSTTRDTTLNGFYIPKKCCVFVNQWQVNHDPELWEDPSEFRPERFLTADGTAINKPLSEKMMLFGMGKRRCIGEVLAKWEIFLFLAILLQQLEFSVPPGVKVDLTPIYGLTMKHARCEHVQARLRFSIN
Glucocorticoid receptor (Homo sapiens), sequence (P04150 whole entry, looked up, the tested form may be a part): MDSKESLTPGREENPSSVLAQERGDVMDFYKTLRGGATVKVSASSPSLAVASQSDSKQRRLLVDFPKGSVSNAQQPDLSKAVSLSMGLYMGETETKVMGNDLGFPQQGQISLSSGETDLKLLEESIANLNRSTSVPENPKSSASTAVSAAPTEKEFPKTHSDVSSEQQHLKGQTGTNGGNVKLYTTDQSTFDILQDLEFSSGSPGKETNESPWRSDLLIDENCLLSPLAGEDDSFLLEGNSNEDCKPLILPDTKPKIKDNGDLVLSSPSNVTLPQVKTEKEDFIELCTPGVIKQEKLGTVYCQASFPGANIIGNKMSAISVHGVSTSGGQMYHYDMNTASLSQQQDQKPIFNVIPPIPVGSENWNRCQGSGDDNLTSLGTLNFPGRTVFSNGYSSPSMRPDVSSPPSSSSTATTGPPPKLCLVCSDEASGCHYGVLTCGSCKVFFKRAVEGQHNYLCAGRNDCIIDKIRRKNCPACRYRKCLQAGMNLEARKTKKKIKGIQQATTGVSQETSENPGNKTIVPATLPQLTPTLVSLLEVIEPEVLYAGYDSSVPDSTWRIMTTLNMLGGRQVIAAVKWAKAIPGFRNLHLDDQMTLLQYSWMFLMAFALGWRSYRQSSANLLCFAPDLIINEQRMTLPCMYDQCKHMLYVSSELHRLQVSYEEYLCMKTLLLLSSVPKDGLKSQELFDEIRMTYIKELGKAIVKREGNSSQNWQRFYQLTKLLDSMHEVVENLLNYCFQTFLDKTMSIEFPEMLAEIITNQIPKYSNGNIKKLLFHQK
Cytochrome P450 2D6 (Homo sapiens), sequence (P10635 whole entry, looked up): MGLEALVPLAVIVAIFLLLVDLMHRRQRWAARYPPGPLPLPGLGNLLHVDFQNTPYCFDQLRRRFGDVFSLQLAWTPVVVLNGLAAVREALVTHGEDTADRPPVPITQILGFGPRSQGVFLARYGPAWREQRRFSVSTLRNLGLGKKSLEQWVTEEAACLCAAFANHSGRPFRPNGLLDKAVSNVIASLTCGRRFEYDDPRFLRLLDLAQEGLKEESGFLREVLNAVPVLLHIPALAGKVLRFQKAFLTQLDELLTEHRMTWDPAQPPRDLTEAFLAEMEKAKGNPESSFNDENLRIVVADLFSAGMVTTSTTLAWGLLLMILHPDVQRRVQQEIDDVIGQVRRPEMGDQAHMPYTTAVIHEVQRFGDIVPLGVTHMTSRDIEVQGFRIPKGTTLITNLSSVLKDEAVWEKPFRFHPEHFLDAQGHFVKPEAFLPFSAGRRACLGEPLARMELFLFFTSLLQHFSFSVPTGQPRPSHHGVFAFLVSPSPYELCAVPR

`CS(=O)(=O)N1CCC[C@@]2(CCN(c3ccccn3)C2)C1`: the Potency in [1] is > 11.4 µM (inactive); in test [6] it was > 46 µM (inactive). Moreover, the activity change, negative = inhibition was -9.92% (inactive) in [2], -19.3% (inactive) in [4] and 2.29% (inactive) in test [10]. Also, the Potency entry in [3], in test [8], in test [9] and in test [11] was “inactive” in each case. In addition, the activity, negative = inhibition in test [5] is -8.41% (inactive). In test [7], the molecule was classed as inactive. Besides, the max response in test [10] (setting [17]) was -1.27%; in test [10] (setting [18]) it was 2.21%.

As for `O=C(Nc1cccc(F)c1)N1CCCC2(CCN(S(=O)(=O)c3ccccc3)CC2)C1`, the values for the Potency in test [1] and in test [6] were > 11.4 µM (inactive) and > 46 µM (inactive), respectively. The activity change, negative = inhibition in test [2] was -9.39% (inactive); in [4], -29.9% (inactive); in test [10] it was 1.65% (inactive). Further, the Potency entry in test [3], in test [8], in test [9] and in test [11] was “inactive” each time. The activity, negative = inhibition in test [5] is -7.25% (inactive). In addition, in [7], the molecule was classed as inactive. Moreover, the max response in test [10] (setting [17]) stood at 13.8%; in test [10] (setting [18]) it was 17.3%.

Turning to `CC(C)NC(=O)N1CC[C@@]2(CCCN(C(=O)c3csnn3)C2)C1`, the Potency is > 11.4 µM (inactive) in test [1] and > 46 µM (inactive) in [6]. In addition, the activity change, negative = inhibition in test [2] was 8.93% (inactive); in test [4], 20.3% (inactive); in [10], -0.319% (inactive). In addition, the Potency entry in test [3], in test [8], in [9] and in [11] was “inactive” throughout. Also, in [5], the activity, negative = inhibition is 10.6% (inactive). Also, in test [7], the molecule was classed as inactive. The max response in test [10] (setting [17]) was 4.92%; in test [10] (setting [18]) it was 7.3%.

Take `CN(C)c1ccc(-c2cc(-n3ccnc3)ncn2)cc1`: the Potency was > 11.4 µM (inactive) in [1]; 0.158 µM (active) in [3]; > 46 µM (inactive) in test [6]; 0.0631 µM (active) in test [12]; 7.94 µM (active) in test [13]; 7.94 µM (active) in test [14]. Also, the activity change, negative = inhibition in test [2] is 2.17% (inactive); in test [4], 9.75% (inactive); in [10] it was 9.39% (inactive). In [5], the activity, negative = inhibition was 15.9% (inactive). For the same molecule, the outcome in [7], in test [15] and in test [16] was inactive. Moreover, the Potency entry in test [8], in test [9] and in [11] was “inactive” each time. The results for the max response in test [10] (setting [17]) and in test [10] (setting [18]) were 11.3% and 23%, respectively.

Take `N#Cc1cccc(NC(=O)N2CC[C@@]3(CCCN(C(=O)c4ccncc4)C3)C2)c1`: the Potency in test [1] is > 11.4 µM (inactive); in [6] it was > 46 µM (inactive). The results for the activity change, negative = inhibition in test [2], in [4] and in test [10] were -19.8% (inactive), 1.61% (inactive) and 1.67% (inactive), respectively. Also, the Potency entry in test [3], in test [8], in [9] and in test [11] was “inactive” each time. Further, in [5], the activity, negative = inhibition was 4.09% (inactive). Besides, the molecule was called inactive in [7]. The values for the max response in [10] (setting [17]) and in test [10] (setting [18]) were 17.2% and 21.1%, respectively.

Take `COC(=O)N1CCC2(CCCN(C(=O)Nc3cccc(F)c3)C2)CC1`: the figures for the Potency in [1] and in test [6] were > 11.4 µM (inactive) and > 46 µM (inactive), respectively. The activity change, negative = inhibition in [2] is -3.15% (inactive); in test [4] it was -20.9% (inactive); in test [10], -17.4% (inactive). The Potency entry in test [3], in [8], in [9] and in [11] was “inactive” each time. Moreover, the activity, negative = inhibition in [5] was -5.21% (inactive). Further, the molecule was called inactive in [7]. Also, the max response was -0.146% in [10] (setting [17]) and -17.1% in test [10] (setting [18]).
